# Assay outcomes (PubChem BioAssay)
# In the library only some 11% were active in any assay of this set; here they are far more common.
# PNC assembly inh = High Content Assay for Compounds that inhibit the Assembly of the Perinucleolar Compartment. activity change (PNC), negative = inhibition, % at 10 µM. hit rate 3.1% among 140,000. AID 2417, 2010. PC3M PTB-GFP, PNC prevalence imaging, 16 h; hits give low values;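 active = readout at or below -70, meaning at least 70% loss of cells showing the perinucleolar compartment, a nuclear body marking cancer cells; inconclusive = readout between -30 and a set limit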;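 note: plate controls were DMSO wells for no effect and camptothecin positive control wells for full effect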
#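 Compounds are pinned in duplicate onto adhered PC3M cells stably expressing GFP-tagged PTB and incubated 16 h at 37 C. Cells are then fixed, nuclei stained with Hoechst, and PNC-positive cells counted.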
# ALDH1A1 block = qHTS Assay for Inhibitors of Aldehyde Dehydrogenase 1 (ALDH1A1); Aldehyde dehydrogenase 1A1 (Homo sapiens), P00352; Purified ALDH1A1, NADH fluorescence, propionaldehyde substrate; Potency, µM (top dose mostly 75.3 µM), for inactives: top-dose activity, negative = inhibition, hits mostly inhibitors; hit rate 7.3% among 220,000; AID 1030, 2008;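 note: potency is the fitted concentration of half-maximal effect; plate controls were no enzyme wells and a reference inhibitor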
# Target sequence (P00352 whole entry, looked up): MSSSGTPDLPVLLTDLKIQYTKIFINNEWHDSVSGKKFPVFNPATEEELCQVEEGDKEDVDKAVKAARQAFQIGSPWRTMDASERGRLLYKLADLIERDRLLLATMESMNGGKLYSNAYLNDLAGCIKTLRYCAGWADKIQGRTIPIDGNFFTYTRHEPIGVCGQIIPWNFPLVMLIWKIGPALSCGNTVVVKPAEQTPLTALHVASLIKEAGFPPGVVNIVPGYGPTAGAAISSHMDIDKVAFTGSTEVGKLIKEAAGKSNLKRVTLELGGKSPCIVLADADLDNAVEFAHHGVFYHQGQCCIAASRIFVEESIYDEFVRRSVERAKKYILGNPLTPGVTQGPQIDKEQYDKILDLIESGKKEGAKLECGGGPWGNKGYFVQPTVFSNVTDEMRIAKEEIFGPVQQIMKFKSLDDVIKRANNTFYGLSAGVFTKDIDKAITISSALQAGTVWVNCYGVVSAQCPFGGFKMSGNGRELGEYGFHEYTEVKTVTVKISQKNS
# HPGD block = qHTS Assay for Inhibitors of HPGD (15-Hydroxyprostaglandin Dehydrogenase); hit rate 4.3% among 150,000; purified HPGD, NADH fluorescence kinetic, PGE2 substrate; Potency, µM, for the others: top-dose activity change, negative = inhibition, most hits filed as inhibitors; AID 894, 2007; note: potency is the fitted concentration of half-maximal effect
#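 NADH formation kinetics: reaction with 30 uM PGE2 and 1 mM NAD+ (final), 20 nM enzyme, Tris-HCl pH 8 with Tween 20, after 15 min compound preincubation at room temperature. Fluorescence change, last versus first of five reads.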
# * marks the source's active call; other numbers are inactive results; u = inconclusive; x = not tested or not shown; [ ] = another dose, or the depositor's remark. Unless noted, calls come from the whole dose curve; as a rule, active = well fitted inhibition curve with a large enough effect (not every such curve was filed as active); inconclusive = small, poorly fitted or top-dose-only effect, or another doubt; inactive = no such curve, though single readings can be large or run the other way. Unless noted, % is set by controls: 0 for no effect and ±100 for the full control effect.
SMILES,PNC assembly inh,ALDH1A1 block,HPGD block
Cc1ccc(O)c(N=Nc2ccc(S(=O)(=O)N3CCOCC3)cc2)c1,x,8.4%,x
CN(Cc1ccccc1)S(=O)(=O)c1ccc(Cl)nc1,64.8,22.4µM*,-22.4%
Cc1ccc(OCc2n[nH]c(=S)n2C2CCCCC2)cc1,39.6,14.1µM*,14.1µM*
COC(=O)c1ccc(-n2nnnc2SCC(=O)Nc2ccccc2C(=O)OC)cc1,7.0,-1.3%,-21.5%
CCc1nnc(NC(=O)CSc2nnc3c(C)cc4c(C)ccc(C)c4n23)s1,-112.6*,4.5%,-9.3%
COc1cccc(-c2nn(-c3ccccc3)cc2CN(C)C(C)c2ccncn2)c1 (configuration not stated),x,-4.7%,x
COc1ccc(CN(C(=O)CO/N=C/c2ccccc2)c2ccccc2C(=O)O)cc1,14.7,3.1%,-7.0%
COC(=O)C1(O)CC(CC(C)C)=NN1C(=O)c1ccccc1 (configuration not stated),-124.4*,-2.7%,-1.4%
CC(C)CN1CC[C@@]2(CCCN(C(=O)c3cccc(F)c3)C2)C1,x,2.2%,-7.7%
COc1ccccc1[C@@H]1C(c2ccc(F)cc2)=NN(c2ccc(Br)cc2)[C@H]1C(=O)N1CCOC1=O,x,u,-18.8%
COc1cc(NC(=O)c2cc(C3CC3)on2)c(OC)cc1Cl,2.4,u,u
Cc1noc(NS(=O)(=O)c2ccc(NC(=O)COc3ccccc3)cc2)c1C,11.5,13.5%,0.2%
CN1CCc2c(n(CC(O)CN3C(=O)c4ccccc4S3(=O)=O)c3ccccc23)C1=O (configuration not stated),-3.0,10µM*,-1.4%
O=C(COc1cccc2c1CCN(Cc1ccc(Br)cc1)C2=O)NCc1ccco1,25.6,-3.4%,-16.6%
COc1cc(/C=N/NC(=O)c2nc(-c3ccccc3)n(-c3ccccc3)n2)ccc1O,44.2,-0.6%,-19.6%
c1cncc(-c2nc(N3CCCCCC3)c3ccccc3n2)c1,0.8,1.41µM*,-19.5%
CCOc1ccc(S(=O)(=O)N2CCN(C(=O)c3cc4c(s3)CCCC4)CC2)cc1,-22.2,u,-3.8%
CN(C)S(=O)(=O)Oc1cccc(C(=O)Nc2ccc(Cl)c(Cl)c2)c1,33.3,12.6µM*,-14.0%
CC(C)[C@H](NC(=O)c1ccccc1)C(=O)OCC(=O)NCc1ccc(F)cc1,x,-5.2%,x
c1ccc(-n2nnnc2SCc2cccc(CSc3nnnn3-c3ccccc3)n2)cc1,26.1,1.58µM*,-7.2%
Cc1ccc2nc(SCc3nnc(-c4ccccc4Br)o3)[nH]c2c1,0.8,3.5%,x
Cc1ccc(C2CC(=O)NC(SCC(=O)Nc3nccs3)=C2C#N)cc1 (configuration not stated),0.1,18.9%,-11.2%
CCCCCCCCCCCCCCCC(=O)OCC(O)C1OC(=O)C(O)=C1O (configuration not stated),x,-9.1%,-14.3%
NS(=O)(=O)c1ccc(NC(=O)Cc2c(F)cccc2Cl)cc1,x,-4.7%,x
CCOc1c(CNc2nnnn2C)cccc1OC,x,10.2%,x
SMILES,PNC assembly inh,ALDH1A1 block,HPGD block
CCc1cc(C(=O)OC)c(NC(=O)CCC(=O)O)s1,-26.7,17.8µM*,12.6µM*
Cc1ccsc1CN1CC(=O)N(c2c(C)cccc2C)C1=S,x,5.9%,x
O=C(CSC1=NCCS1)Nc1ccccc1F,u,8.91µM*,28.2µM*
Cc1cc(Cl)ccc1Nc1sc(C(=O)c2cc3cc(Cl)ccc3o2)c(N)c1C#N,x,-1.1%[13.5 µM],-4.6%
CCOC(=O)C1CCN(C(c2cc3c(C)ccc(C)c3[nH]c2=O)c2nnnn2C2CCCCC2)CC1 (configuration not stated),-0.8,u,-26.2%
O=c1c2cc(Br)cc(Br)c2oc2nc3n(c(=O)c12)CCCS3,29.5,u,u
CCC/C=C(\CCC)C(NS(=O)(=O)c1ccc(C(F)(F)F)cc1)c1ccc(-c2ccccc2)cc1 (configuration not stated),x,22.4µM*,-15.5%
Cc1cc(C)cc(C(=O)NN2CCN(C)CC2)c1,x,1.5%,x
CN(C)S(=O)(=O)c1ccc(NC(=O)CCNC(=O)c2ccc([N+](=O)[O-])cc2)cc1,x,10µM*,x
CCOC(=O)COc1ccccc1/C=C\[N+](=O)[O-],u,4.47µM*,15.8µM*
CC(C)C1C(C#N)=C(N)SC(N)=C1C#N,u,8.91µM*,u
Cc1cc(NC(=O)CSc2nncn2N)no1,x,0.2%,x
CCOc1ccc(NC2c3ccccc3C(=O)N2Cc2ccc3c(c2)OCO3)cc1 (configuration not stated),-21.6,u,28.2µM*
COc1ccc(CCC(=O)Nc2c(C)n(C)n(-c3ccccc3)c2=O)cc1,x,-2.9%,x
Cn1ccnc1SCC(=O)NC12CC3CC(CC(C3)C1)C2,-126.5*,u,-16.1%
COc1cccc(Nc2ccc(C(=O)O)cc2[N+](=O)[O-])c1,-6.3,-8.9%,28.2µM*
O=C(CSc1nnc(-c2ccncc2)o1)N1CCCCCC1,x,-3.4%,x
Cc1cccc(N(C(=O)CCC(=O)Nc2nccs2)C(C(=O)NC(C)(C)C)c2ccc(O)cc2)c1 (configuration not stated),x,5.1%,x
CCC(c1nnnn1Cc1ccco1)N1CCN(C(=O)c2ccco2)CC1 (configuration not stated),3.3,u,-0.3%
CCOC(=O)CCCCC(=O)c1[nH]c(=O)[nH]c1CSc1nnc2c3cc(Br)ccc3n(C)c2n1,x,0.631µM*,x
COc1ccc(C(=O)NC(=S)NNC(=O)CNC(=O)C2CCCCC2)cc1,x,22.4µM*,x
CCOc1cc(C(=O)Nc2ncn[nH]2)cc(OCC)c1OCC,x,3.0%,x
O=C(CSCCN1C(=O)c2ccccc2C1=O)Nc1ccc2ccccc2c1,u,-14.2%,-13.4%
CCCSC1=C(C#N)C(c2ccccc2OCC)CC(=O)N1 (configuration not stated),u,0.6%,-0.7%
CC(C)=N/N=C1/NC(=O)C(CC(=O)Nc2cc(Cl)ccc2C)S1 (configuration not stated),2.2,-8.7%,-10.6%
SMILES,PNC assembly inh,ALDH1A1 block,HPGD block
CCOC(=O)c1c(NC(=O)C2C3CCC(O3)C2C(=O)O)sc(C)c1-c1ccc(C)cc1 (configuration not stated),19.3,-8.9%,-6.9%
C=CCn1c(O)c(N=NC(=S)Nc2cccc(C)c2)c2ccccc21,-4.6,-5.9%,-28.8%
Cc1cc(C(=O)COc2ncnc3sccc23)c(C)n1C1CC1,-15.6,20µM*,-10.3%
Cc1ccc(Cn2c(CN3CC(C)OC(C)C3)nc3c2c(=O)[nH]c(=O)n3C)cc1 (configuration not stated),-28.9,-2.2%,-8.1%
CCOC(=O)Cc1cnc(NC(=O)CSc2nc3ncnc(N)c3[nH]2)s1,x,9.3%,x
CCOc1ccc(NC(=O)CNC(=O)COc2ccccc2)cc1,48.7,6.6%,x
N#CCCN(Cc1ccccc1)C(=S)Nc1ccccc1,u,6.0%,-13.6%
CSc1cccc(NC(=S)NCCCN2CCN(c3ccc(F)cc3)CC2)c1,x,3.0%,x
N#Cc1ccc(COn2nnc3ccccc32)cc1,x,-3.9%,x
Nn1c(Cc2cccc3ccccc23)nnc1SCc1ccccc1Cl,-8.0,5.9%,u
Cc1ccc2cccc(Oc3ncnc4scc(-c5ccc(Cl)cc5)c34)c2n1,5.4,-2.5%,-7.7%
